Compound activity from PubChem.
IMPase inh – qHTS Assay for Identifying the Cell-Membrane Permeable IMPase Inhibitors | Inositol monophosphatase 1 (Rattus norvegicus), P97697 | CHO-M1 cells, IP1 accumulation, HTRF TR-FRET ratio | inhibition (IP1 accumulation), % at 46.1 µM | 120,000 tested, under 10 active; active = well fitted curve in the direction sought with a large enough effect in the signal ratio, not every such curve was filed as active; inconclusive = small, poorly fitted or top-dose-only effect, or a change in a side signal; inactive = no such curve, though single readings can be large or run the other way; the % refers to the signal ratio;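 note: cells stimulated with carbachol in lithium chloride buffer; plate controls were DMSO basal wells for no effect and reference inhibitor wells for full effect; higher means more IMPase inhibition seen as more IP1 and lower FRET ratio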
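Seeded CHO-M1 cells were dosed with compound at up to 46 uM, stimulated with carbachol for 30 min, then lysed in IP-One detection reagents. Higher IP1 lowers the TR-FRET signal.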
PNC assembly inh – High Content Assay for Compounds that inhibit the Assembly of the Perinucleolar Compartment | AID 2417, 2010 | activity change (PNC), negative = inhibition, % at 10 µM | 3.1% of 140,000 active | PC3M PTB-GFP, PNC prevalence imaging, 16 h; hits give low values;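 active = readout at or below -70, meaning at least 70% loss of cells showing the perinucleolar compartment, a nuclear body marking cancer cells; inconclusive = readout between -30 and a set limit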;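 note: plate controls were DMSO wells for no effect and camptothecin positive control wells for full effect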
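PC3M cells stably expressing PTB-GFP, 750–1000 cells/well, treated 16 h at 37 °C with compound (23 nl of library stock), in duplicate. After paraformaldehyde fixation and Hoechst stain, imaged at 20x; PNC prevalence scored by image analysis.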
HPGD block – qHTS Assay for Inhibitors of HPGD (15-Hydroxyprostaglandin Dehydrogenase); 15-hydroxyprostaglandin dehydrogenase [NAD(+)] (Homo sapiens), P15428; purified HPGD, NADH fluorescence kinetic, PGE2 substrate; Potency, µM, without a hit: at the highest dose activity change, negative = inhibition, actives largely listed as inhibitors; 4.3% of 150,000 active; AID 894, 2007; active = well fitted inhibition curve with a large enough effect, not every such curve was filed as active; inconclusive = small, poorly fitted or top-dose-only effect, or another doubt; inactive = no such curve, though single readings can be large or run the other way; note: potency is the fitted concentration of half-maximal effect
Target sequence (P15428 whole entry, looked up): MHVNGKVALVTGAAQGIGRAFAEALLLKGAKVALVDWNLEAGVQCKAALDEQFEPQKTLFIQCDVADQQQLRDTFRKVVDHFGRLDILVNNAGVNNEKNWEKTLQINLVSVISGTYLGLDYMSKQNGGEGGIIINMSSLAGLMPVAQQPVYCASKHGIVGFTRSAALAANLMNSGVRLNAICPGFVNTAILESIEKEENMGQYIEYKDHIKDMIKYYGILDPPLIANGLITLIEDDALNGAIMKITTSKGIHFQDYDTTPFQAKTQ
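20 nM HPGD preincubated 15 min at room temperature with compound in 50 mM Tris-HCl pH 8, 0.01% Tween 20. Started with 1 mM NAD+ and 30 uM prostaglandin E2; NADH fluorescence (360/450 nm) read 5 times over 30-s intervals, last minus first.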
ALDH1A1 block – qHTS Assay for Inhibitors of Aldehyde Dehydrogenase 1 (ALDH1A1); Aldehyde dehydrogenase 1A1 (Homo sapiens), P00352; Purified ALDH1A1, NADH fluorescence, propionaldehyde substrate; Potency, µM (highest dose often 75.3 µM), without a hit: at the highest dose activity, negative = inhibition, usual class: inhibitors; 7.3% of 220,000 active; AID 1030, 2008; active = well fitted inhibition curve with a large enough effect, not every such curve was filed as active; inconclusive = small, poorly fitted or top-dose-only effect, or another doubt; inactive = no such curve, though single readings can be large or run the other way;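 note: potency is the fitted concentration of half-maximal effect; plate controls were no enzyme wells and a reference inhibitor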
Target sequence (P00352 whole entry, looked up): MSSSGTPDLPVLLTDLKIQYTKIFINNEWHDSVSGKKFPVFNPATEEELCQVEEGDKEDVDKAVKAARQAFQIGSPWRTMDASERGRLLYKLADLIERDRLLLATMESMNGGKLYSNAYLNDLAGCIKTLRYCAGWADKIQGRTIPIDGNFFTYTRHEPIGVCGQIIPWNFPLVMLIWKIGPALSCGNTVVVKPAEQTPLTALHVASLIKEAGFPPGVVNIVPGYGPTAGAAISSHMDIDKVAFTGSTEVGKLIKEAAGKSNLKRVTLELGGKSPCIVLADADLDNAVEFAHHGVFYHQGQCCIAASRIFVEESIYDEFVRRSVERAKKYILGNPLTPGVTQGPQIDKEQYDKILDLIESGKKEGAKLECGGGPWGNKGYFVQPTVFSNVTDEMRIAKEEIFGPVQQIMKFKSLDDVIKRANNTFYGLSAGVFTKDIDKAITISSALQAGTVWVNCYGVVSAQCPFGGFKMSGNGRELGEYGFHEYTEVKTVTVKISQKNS
IMPase Li inh – qHTS Assay for Identifying the Cell-Membrane Permeable IMPase Inhibitors: Potentiation with Lithium | CHO-M1 cells, IP1 TR-FRET (IP-One), carbachol + lithium | Potency, µM (doses to about 59.4 µM), inactives show at the highest dose activity, negative = IMPase inhibition, hits mostly inhibitors | 0.35% of 210,000 active | AID 1457, 2008;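 note: IP1 builds up when IMPase is blocked and the TR-FRET signal falls; potency is the fitted concentration of half-maximal effect; plate controls were basal vehicle for no effect and high inhibitor control for full effect; nearly all actives have a fitted effect of over 50% in size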
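CHO-M1, 2000 cells/well, 16–30 h culture; cpd + low Li+, 30 min 37C; lysis with d2-IP1/Eu-anti-IP1 Ab, 10 min RT; TR-FRET 665/620 ratio and 620 channel; AC50 via Hill.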
12-hLO inh – qHTS Assay for Inhibitors of 12-hLO (12-human lipoxygenase); Polyunsaturated fatty acid lipoxygenase ALOX12 (Homo sapiens), P18054; purified 12-hLO, xylenol orange hydroperoxide absorbance; Potency, µM (top dose mostly 57.1 µM), for the others: at the top dose activity change, negative = inhibition, most hits filed as inhibitors; AID 1452, 2008; 0.12% of 150,000 active; note: potency is the fitted concentration of half-maximal effect; nearly all actives have a fitted effect of over 55% in size
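150 nM 12hLO, 25 mM Hepes pH 7.0 + 0.01% Triton X-100; cpd preinc 15 min RT; 40 uM arachidonic acid, 30 min RT; Fe-XO 30 min; A573/A405 ratio as read-out.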
* marks the source's active call; other numbers are inactive results; ? = inconclusive; nt = not tested or not shown; [ ] = another dose, or the depositor's remark. Rows were chosen to be rich in hits. Some 11% of all compounds tested hit in one or more screens of this group. Unless noted, calls come from the whole dose curve; as a rule, active = well fitted curve in the direction sought with a large enough effect; inconclusive = small, poorly fitted or top-dose-only effect, or another doubt; inactive = no such curve, though single readings can be large; an effect the other way counts as inactive or inconclusive. Unless noted, % is set by controls: 0 for no effect and ±100 for the full control effect.

SMILES | IMPase inh | PNC assembly inh | HPGD block | ALDH1A1 block | IMPase Li inh | 12-hLO inh
O=C(Cn1nc(-c2ccccc2F)ccc1=O)Nc1ccc(S(=O)(=O)N2CCCCCC2)cc1 | -11 | 9 | 32µM* | ? | -5% | -2%
Cn1c(=O)c(-c2ccc(F)cc2)nc2cnc(Oc3ccccc3)nc21 | nt | nt | ? | ? | 7.9µM* | -4%
CC(=O)C1=C(C)NC(SCC(=O)c2ccc(F)cc2)=C(C#N)C1c1ccco1 (stereo not given) | 19 | -19 | 25µM* | 13µM* | 5%[38.3 µM] | -16%
CCN(CC)c1ccc(/C=N/N2CCOCC2)cc1 | 23 | 12 | -18% | 22µM* | 10% | 3%
CCCCOc1ccc(C(=O)N/C(=C/c2cccc([N+](=O)[O-])c2)C(=O)O)cc1 | nt | nt | nt | 11µM* | 0% | nt
COC(=O)[C@@]1(Cc2ccc(F)cc2)[C@H]2c3cc(C(=O)N(C)C)n(Cc4ccc(O)c(OC)c4)c3C[C@H]2CN1C(=O)c1ccccc1 | nt | nt | -1% | -9% | 7% | -10%
C=C(C(C)=O)C(O)/C=C/c1ccco1 (stereo not given) | nt | nt | -7% | -14% | -11% | nt
COc1ccc(S(=O)(=O)N2CCCN(CC(=O)C(C)(C)C)CC2)cc1 | 2 | 38 | -11% | 20µM* | -7%[38.3 µM] | -12%
O=c1[nH]n2c(=O)c3c([nH]c2c1N=Nc1cccc(Cl)c1)CCCC3 | 16 | -18 | 16µM* | -2% | 20% | 3%
CC(C)NC(=O)c1ccc2c(=O)n(Cc3ccco3)c(=S)[nH]c2c1 | -3 | 21 | -17% | 8.9µM* | -3%[38.3 µM] | -2%
Cc1cc(C)cc(Oc2ccccc2/C=C\C(=O)O)c1 | 1 | -86* | -5% | 3% | 4% | 3%
Nc1ccc(CC2SC(=O)NC2=O)cc1 (stereo not given) | -1 | -24 | -13% | -7% | 33%[38.3 µM] | -2%
CCOC(=O)C1=C(C)NC(=S)N(C(C)=O)C1c1ccc(Cl)cc1 (stereo not given) | nt | 48 | -9% | 8.9µM* | 0% | -19%
COCC(=O)N1CCC[C@@]2(CCN(Cc3ccc(C#N)cc3)C2)C1 | nt | nt | -5% | -8% | 0% | 4%
CC(=O)Nc1cccc(C(=O)N/N=C/c2cccnc2)c1 | nt | nt | nt | 6% | -1% | nt
COCCNC(=O)c1c[nH]c2cc(OC)c(OC)cc2c1=O | 3 | ? | -10% | -10% | 10%[38.3 µM] | 4%
Cc1ccccc1-n1nnnc1SCC(=O)N(C)C1CCS(=O)(=O)C1 (stereo not given) | nt | nt | nt | 11µM* | -2% | nt
O=C(COC(=O)/C=C/c1ccco1)Nc1cccc([N+](=O)[O-])c1 | -17 | -28 | -14% | 25µM* | -2% | -3%
CCOC(=O)c1c(C)oc2c(CC(=O)c3ccccc3)c(Cl)c(O)c(O)c12 | nt | 31 | 7.1µM* | -1% | 11% | -1%
N#CCCn1c(=O)c(CCc2ccccc2)nc2cnc(Nc3ccccc3)nc21 | nt | nt | nt | ? | 3% | nt
CC(=O)OC(C(=O)NC1CCCCC1)c1ccc(Cl)cc1 (stereo not given) | 1 | -9 | -6% | 6% | 23%[38.3 µM] | -4%
O=S(=O)(NCCNS(=O)(=O)c1cccs1)c1cccs1 | 2 | 55 | 1% | 0% | -8%[38.3 µM] | -2%
COC(=O)c1ccc(O)c(Sc2cc(C(=O)OC)ccc2O)c1 | 0 | 41 | 4µM* | 13µM* | 19% | ?
COc1ccc(P(=O)(COc2ccc([N+](=O)[O-])cc2)c2ccc(OC)cc2)cc1 | nt | -13 | -5% | 7.1µM* | 4% | -5%
COc1ccc(-n2nccc2-c2nn(-c3cccc(OC)c3)c(=O)n(C)c2=O)cc1 | 3 | 4 | -20% | -5% | 35%[38.3 µM] | 7%
SMILES | IMPase inh | PNC assembly inh | HPGD block | ALDH1A1 block | IMPase Li inh | 12-hLO inh
Cc1cc(=O)[nH]c(N/N=C/C2=C(N3CCOCC3)C(=C\c3ccc(Cl)cc3)/CC2)n1 | nt | -2 | -20% | 11µM* | 11% | -21%
COc1ccc2cc(C(c3nnnn3Cc3ccc(F)cc3)N3CCCCCC3)c(=O)[nH]c2c1 (stereo not given) | -13 | ? | ? | ? | 32%[38.3 µM] | -26%
CCc1ccc(/C=C2/C(=O)N(c3ccccc3)C(=S)N2CC(=O)OC)s1 | -21 | ? | -17% | 8.9µM* | -8% | -4%
CCc1ccc(NC(=O)c2ccc(OC)c([N+](=O)[O-])c2)cc1 | nt | -4 | -19% | 11µM* | 26% | -7%
CCC1(c2ccccc2)NC(=S)N(c2ccc(C)c(C)c2)N1 (stereo not given) | nt | nt | nt | ? | 7% | nt
CC(NC(=O)CSc1nnc(-c2cc3cc(Cl)ccc3o2)n1C)c1ccccc1 (stereo not given) | 13 | -119* | -6% | 7% | 23% | -1%
CCOC(=O)c1c(C)n(-c2ccccc2)c2ccc(OC(=O)c3cccc(Cl)c3)cc12 | -8 | nt | nt | nt | nt | nt
CN(C)c1ccnc(Oc2ccc(C(C)(C)C)cc2)c1C#N | -10[1.84 µM] | 33 | 35µM* | ? | 29%[38.3 µM] | -5%
CC(=O)Nc1ccc2c(c1)OCCO2 | 3 | ? | -8% | -13% | -18%[38.3 µM] | 0%
CN1C(=S)N(c2ccccc2)C(=O)/C1=C/c1ccco1 | nt | ? | -21% | 13µM* | -4% | -4%
Cn1cc2c(=O)n(/N=C/c3ccccc3)cnc2n1 | nt | -82* | -2% | -6% | 2% | 2%
COC(=O)CSc1ncnc2c1sc1nc3c(cc12)COC(C)(C)C3 | nt | nt | nt | 1.4µM* | 6% | nt
CCNc1ncc2nc(-c3cccs3)c(=O)n(C[C@H]3CCCO3)c2n1 | nt | nt | nt | ? | -15% | nt
Nc1nc2c([nH]c(=S)n2C2OC(CO)C(O)C2O)c(=O)[nH]1 (stereo not given) | nt | nt | -21% | -9% | 18% | 1%
COc1ccccc1N1CSC2=C(C#N)C(c3ccc(SC)cc3)CC(=O)N2C1 (stereo not given) | 1 | -17 | 8.9µM* | 8.9µM* | -15%[38.3 µM] | ?
NS(=O)(=O)c1ccc(CCN2C(=O)/C(=C\c3ccc(Cl)cc3)SC2=S)cc1 | nt | -84* | -2% | ? | 0% | -3%
CCOc1ccc(C(=O)NC(=S)Nc2ccc(NC(=O)CC)cc2)cc1[N+](=O)[O-] | nt | ? | -20% | ? | 3% | -18%
C=CCNC(=O)c1ccc(C2SCC(=O)N2Cc2ccccc2)cc1 (stereo not given) | nt | nt | nt | ? | 19% | nt
C/C(=N\Nc1ccc(F)cc1)c1ccncc1 | nt | ? | -25% | 20µM* | 25% | -23%
COC(=O)C1CCN(C2CC(=O)N(c3cc(C)cc(C)c3)C2=O)CC1 (stereo not given) | nt | nt | nt | -18% | -1% | nt
